# Laboratory results: ChEMBL document CHEMBL1156829
# In all, about 5,400 compounds were measured (“IFI”: median about 2, highest 2% from about 22 on). Shown is part of a subset that was picked to be rich in the highest values.
# Test: NOVARTIS: Inhibition Frequency Index (IFI) - the number of HTS assays where a compound showed > 50% inhibition/induction, expressed as a percentage of the number of assays in which the compound was tested.
# Assay type: functional
row,Compound,IFI
1,CCSC1=CC(=O)c2ccccc2C1=O,24.3%
2,FC(F)(F)c1cccc(Nc2nc3nonc3nc2Nc2ccc(Br)cc2)c1,22.2%
3,CCOC(=O)C1=C(CC)NC2=C(C(=O)CC(C)(C)C2)C1c1ccccc1F (configuration not stated),4.6%
4,CCCCCc1ccc(OCCOCC[n+]2ccccc2)c(CCCCC)c1,4.54%
5,O=C1C(=Nc2cccc(C(F)(F)F)c2)c2ccccc2N1CN1CCc2ccccc2C1,0%
6,CN(C)c1ccc(/C=C/c2cccc[n+]2C)cc1,6.3%
7,C1=C(c2ccc(CN3CCCCC3)cc2)N2CCN=C2c2ccccc21,2.98%
8,Cc1ccc(Nc2nc3c(N)nnc(N)c3nc2Nc2ccc(C)cc2)cc1,2.98%
9,CC(C)(C)NC(=O)C(c1cccs1)N(CCCN1CCOCC1)C(=O)c1ccc(-c2ccccc2)[nH]1 (configuration not stated),3.26%
10,COc1nc(C)nc(NC(=O)NC(=O)c2c(OC)ccc([N+](=O)[O-])c2OC)n1,2.61%
11,COC(=O)c1sc2nc(CN3CCC(C)CC3)ccc2c1NC(=O)c1ccc(C)s1,1.74%
12,CC(=O)N(C1=C(N2CCOCC2)C(=O)c2ccccc2C1=O)c1ccc(F)cc1,24.7%
13,Oc1ccc(-c2cncc(NCc3ccccc3)n2)cc1,0%
14,COc1cccc2c1C(=O)c1c(O)c3c(c(O)c1C2=O)C[C@@](O)(C(=O)CO)C[C@@H]3O[C@@H]1C[C@H](N)[C@H](O)[C@H](C)O1,25.6%
15,Clc1ccccc1-c1nc([P+](c2ccccc2)(c2ccccc2)c2ccccc2)c(N2CCOCC2)o1,25.9%
16,CCN(CC)CCNc1nc(/C=C/c2ccc(Cl)cc2)nc2cc3ccccc3cc12,8.77%
17,CCC(/C=C1\Sc2ccc(OC)cc2N1CCCS(=O)(=O)O)=C\c1sc2ccc(OC)cc2[n+]1CCCS(=O)(=O)O,22.7%
18,CCN1/C(=C/c2cccc[n+]2C)Sc2ccc(OC)cc21,15.4%
19,CC(=O)N(C)C1=C(N2CCCCCC2)C(=O)c2ccccc2C1=O,22.5%
20,CCCCNC(=O)c1nn(-c2ccc(OC)cc2)c(=O)c2ccccc12,2.35%
21,C=CCSC1=NC2(CC(c3ccccc3)c3cc(Cl)c(O)cc3O2)CC(C)(C)N1 (configuration not stated),0%

row,Compound,IFI
1,O=C1N(c2ccccc2)C[C@@H]2C[C@@H](c3ccc4nonc4c3)N3CCC[C@@]123,7.69%
2,CC[n+]1c(/C=C(C)/C=C2\Sc3ccccc3N2CCO)sc2ccccc21,7.69%
3,O=C1C(N2CCCCC2)=C(N2CCCCC2)C(=O)c2ccccc21,0%
4,CCCCNC(=O)C(CC)Sc1nnc(-c2ccc(C)cc2)c(-c2ccc(C)cc2)n1 (configuration not stated),0%
5,CC[n+]1c(/C=C2\Sc3ccccc3N2CCO)ccc2cc(C)ccc21,6.35%
6,O=C1c2ccccc2-[n+]2ccc3c([nH]c4ccccc43)c21,41.2%
7,CCN1/C(=C/c2ccc3ccccc3[n+]2CC)Sc2sc3ccccc3c21,18.3%
8,CCN1/C(=C/c2cccc[n+]2C)C=Cc2ccccc21,8.33%
9,CCN1/C(=C/c2sc3cc(OC)c(OC)cc3[n+]2CC)C=Cc2ccccc21,23.1%
10,CCOC(=O)c1c(C)[n+](-c2ccc(C)cc2)c(CC)c2cc(OC)c(OC)cc12,2.29%
11,CN(C)CCNc1ncc(C(=O)NCc2ccccc2)c(NCCc2ccccc2)n1,1.92%
12,CN(C)c1ccc(C(=Cc2cc(-c3ccccc3)cc(-c3ccccc3)[o+]2)c2ccc(N(C)C)cc2)cc1,12.7%
13,CCOc1ccc(-c2noc(-c3ccncc3)n2)cc1OCC,0%
14,CCC(c1nc2ccccc2c(=O)n1CCOC)N1CCNCC1 (configuration not stated),3.31%
15,CCCOC(=O)C1=C(C)NC2=C(C(=O)CC(c3ccc(OC)c(OC)c3)C2)C1c1ccc(O)c(OCC)c1 (configuration not stated),0%
16,CCN1/C(=C/c2sc3ccc(OC)cc3[n+]2CC)C=Cc2cc(OC)ccc21,15.4%
17,c1ccc(-c2cc(NCCCN3CCOCC3)nc(-c3ccccn3)n2)nc1,15.4%
18,COC(=O)c1cn([C@H]2C[C@@H](C(=O)NCc3ccc(OC)cc3)N(Cc3ccsc3)C2)nn1,1.98%
19,FC(F)(F)c1cccc(Nc2nc3nonc3nc2Nc2ccc(Cl)cc2)c1,22.7%
20,Cc1c(C(=O)NCCN2CCCC2)cnn1-c1ncc2c(n1)-c1ccccc1SC2,2.59%
21,CCOc1cc(-c2nc3c(=O)n(C)c(=O)nc-3n(C)n2)ccc1OC(C)C,30.8%

row,Compound,IFI
1,CC(=O)N(C1=C(N2CCOCC2)C(=O)c2ccccc2C1=O)c1ccc(I)cc1,18.7%
2,Cc1c(-c2ccccc2)c2ccccc2n1CCc1ccc(C)[n+](C)c1,1.22%
3,CC(=O)N(C)C1=C(N2CCOCC2)C(=O)c2ccccc2C1=O,22.1%
4,CCN1C(=Cc2sc3ccccc3[n+]2C)C=Cc2cccc(C)c21,23.1%
5,CCS/C(Cl)=C(/NC(=O)c1ccccc1)[P+](c1ccccc1)(c1ccccc1)c1ccccc1,3.57%
6,CC[n+]1c(/C=C2\Sc3oc4ccccc4c3N2C)ccc2cc(C)ccc21,26.1%
7,COC(=O)c1sc(-c2ccccc2)cc1NC(=O)c1ccc(S(=O)(=O)N2CCCCCC2)cc1,0%
8,Cc1ccccc1CN1CCN(C/C=C/c2ccccc2)CCC1=O,0.962%
9,CC(=O)N(C1=C(N2CCCC2)C(=O)c2ccccc2C1=O)c1ccc(F)cc1,8.11%
10,c1ccc(Oc2ccc(Nc3nc4nonc4nc3Nc3ccc(Oc4ccccc4)cc3)cc2)cc1,0%
11,CCN1/C(=C/c2cccc[n+]2C)C=Cc2cc(C)ccc21,15.4%
12,CC[n+]1c(C=C2Sc3ccccc3N2CCO)sc2ccccc21,4.69%
13,CCC(c1nc2ccccc2c(=O)n1CC)N1CCN(C(=O)Nc2ccccc2C(F)(F)F)CC1 (configuration not stated),2.08%
14,Cc1ccc(NC(=O)C2CSC(c3cccc(F)c3)N2C(=O)c2ccc(C(C)(C)C)cc2)cc1C (configuration not stated),4.25%
15,CCSCCOC(=O)C1=C(C)NC2=C(C(=O)CCC2)C1c1ccc(OC)c(Br)c1 (configuration not stated),2.33%
16,CCN1/C(=C\C=C\C2=[N+](C)c3ccccc3C2(C)C)N(c2ccccc2)c2ccccc21,28.6%
17,N=c1c2ccccc2nnn1-c1ccc(C(F)(F)F)cc1,2.53%
18,c1cncc(-c2nc3cc(-c4ccc5[nH]c(-c6cccnc6)nc5c4)ccc3[nH]2)c1,5.56%
19,COc1cc(NC(C)CCCN(Cc2ccc(Cl)cc2)C(=O)Nc2cccc(C(F)(F)F)c2)c2ncccc2c1 (configuration not stated),2.7%
20,Cc1ccc(CNC(=O)C2CNCC2c2ccc(C(F)(F)F)cc2)cc1 (configuration not stated),2.82%
